The panel holds about 83,000 compounds, 20% with a hit somewhere; the sample as a whole holds those more often.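 Growth was measured after 48 h exposure to one concentration of compound in 96-well plates. Values under 10 count as active.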 A number with no mark means an inactive call. Active and inactive are the calls of the source.
Legend:
Test in all cases: NCI-60 one-dose screen, 48 h (100 = growth as untreated, 0 = no growth, -100 = all killed)
Conditions in all cases: 10 µM unless noted
HCT-15 colon = test system: HCT-15 colon
HT29 colon = test system: HT29 colon
SNB-75 CNS = test system: SNB-75 CNS
SNB-19 CNS = test system: SNB-19 CNS
U251 CNS = test system: U251 CNS
PC-3 prostate = test system: PC-3 prostate
SK-MEL-5 melanoma = test system: SK-MEL-5 melanoma
UACC-62 melanoma = test system: UACC-62 melanoma
LOX IMVI melanoma = test system: LOX IMVI melanoma
SK-MEL-28 melanoma = test system: SK-MEL-28 melanoma

| Structure (SMILES) | growth (HCT-15 colon) | growth (HT29 colon) | growth (SNB-75 CNS) | growth (SNB-19 CNS) | growth (U251 CNS) | growth (PC-3 prostate) | growth (SK-MEL-5 melanoma) | growth (UACC-62 melanoma) | growth (LOX IMVI melanoma) | growth (SK-MEL-28 melanoma) |
| --- | --- | --- | --- | --- | --- | --- | --- | --- | --- | --- |
| C=C1C(=O)O[C@H]2[C@H]1CC/C(COC(=O)NCc1ccc(Cn3c(=O)sn(-c4ccc(I)cc4)c3=O)cc1)=C\CC[C@@]1(C)O[C@@H]21 | 57% | 34.1% | 81.6% | 107% | 83.6% | 77.5% | 98.3% | 81.2% | 69.4% | 93.9% |
| O=C(Nc1nc(Cl)nc(Nc2ccc(N3CCOCC3=O)cc2)n1)c1ccc(Cl)s1 | 94.2% | 94.3% | 103% | 88.2% | 85.4% | 85.4% | 91.3% | 87% | 62.1% | 96% |
| CCCCCc1ccc(S(=O)(=O)Nc2ccc3nc(N)oc3c2)cc1 | 82.5% | 89.4% | 40.7% | 66.3% | 71.5% | 57.2% | 4.66% (active) | 43.7% | 36.3% | 74.7% |
| CN1c2ccccc2S(=O)(=O)n2c(SCC(=O)Nc3nc4ccc(F)cc4s3)nnc21 | 119% | 119% | 90.7% | 107% | 127% | 87.8% | 87.2% | 96.5% | 92.5% | 127% |
| O=CCCCOCc1ccccc1 | 98.5% | 97.2% | 87.8% | 100% | 104% | 95.6% | 100% | 95.2% | 99% | 112% |
| COC(=O)c1sccc1-c1cc(O)c(C(=O)Nc2ccccc2)s1 | 97.7% | 90% | 72% | 107% | 101% | 90.4% | 102% | 91.2% | 96.6% | 110% |
| COc1ccc2c(c1)oc1c(C)c3c(c(C)c12)C(=O)N(CCOS(C)(=O)=O)C3=O | 102% | 101% | 103% | 95.4% | 108% | 96.5% | 101% | 87.8% | 90.3% | 102% |
| FC(F)(F)c1[nH]ncc1-c1nc2ccc3[nH]ncc3c2c2c1CCCC2 | 12.7% | 6.93% (active) | 8.42% (active) | 17.7% | 5.69% (active) | 21% | -73.7% (active) | 9.03% (active) | -38.2% (active) | 2.24% (active) |
| CNC(=O)Nc1ccc(-c2ccc3ncnc(Nc4cccc(Cl)c4)c3c2)cc1 | 45.9% | 29% | 54.6% | 69.6% | 54.9% | 45.1% | 56.1% | 64.7% | 60.8% | 58.9% |
| O=C(c1ccc(Br)cc1)C(Br)C(c1ccc(Cl)cc1)C(c1ccccc1)[N+](=O)[O-] (stereo not given) | 84.8% | 87.3% | 89.4% | 93.9% | 96.9% | 76.5% | 86.6% | 71.8% | 102% | 97.7% |
| Fc1cccc(-c2nc(-c3c[nH]c4ncccc34)cs2)c1 | 82.9% [100 µM] | 76% [100 µM] | -14.1% [100 µM] (active) | 70.8% [100 µM] | 33.7% [100 µM] | 59.6% [100 µM] | 50.6% [100 µM] | 73.1% [100 µM] | 74.3% [100 µM] | 89.2% [100 µM] |
| O=S(=O)(Nc1cc(F)cc(F)c1)c1ccc(-c2cnc(C3CC3)o2)cc1 | 20% | 4.44% (active) | -3.36% (active) | 30% | 33% | 48.1% | 29.4% | 33.7% | 36.3% | 60.8% |
| C[C@@H]1NC(=O)[C@H](Cc2ccccc2)N(Cc2cccnc2)C1=O | 103% | 102% | 85.1% | 96.1% | 91.1% | 94.1% | 101% | 92.7% | 98.5% | 112% |

— PubChem BioAssay (NCI)
